The nature of test [1]: HepG2 liver cancer cell viability effects, profiling panel, resazurin fluorescence, 24 h, PK04 Diversity Set (AID 1172). Particulars: higher = more signal.
Test [2] can be described thus: basal S. cerevisiae growth modulation, no modifier, primary screen, OD600, strain BY4716, 24 h, basal condition (AID 1173). To be noted: OD600, 24 h, higher = more signal, called active from +8 up or from −8 down.
A short description of test [3]: MM1S myeloma cell viability, profiling panel, resazurin fluorescence, basal, 24 h, PK04 Diversity Set (AID 1174).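 Further: MM1S multiple myeloma cell line.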 Particulars: higher = more signal, called active from +8 up or from −8 down. A general note: The colour change of resazurin is a common sign of viable cells or microbes.
In test [4] the target is Dihydroorotate dehydrogenase (quinone), mitochondrial (Plasmodium falciparum (isolate 3D7)) (UniProt Q08210). As to the kind of experiment: PfDHODH enzyme inhibitors, primary screen, biochemical, C-terminal His tag, absorbance 600 nm (AID 1175).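 Further: recombinant parasite enzyme with a five histidine tag at its C terminus.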 To be noted: DCIP absorbance 600 nm, higher = more signal, called active from +8 up or from −8 down.
The nature of test [5]: P. aeruginosa biofilm formation inhibitors, primary screen, strain PAO1, LB-PBS medium, absorbance 600 nm (AID 1176). To be noted: P. aeruginosa PAO1 growth/biofilm, A600, 12 h; higher = more signal.
Test [6] is described as follows: S. cerevisiae RM11-1a growth modifiers, primary screen, strain RM11-1a, OD600, basal, 24 h (AID 1177).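 Further: cultures grown under basal conditions with no added stressor.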 To be noted: OD600, 24 h, higher = more signal, called active from +8 up or from −8 down.
Test [7] in a line: E. coli acrAB mutant growth effects, primary screen, E. coli filamentation inducers, strain DRC39, OD650, 24 h (AID 1178).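 Further: growth measured as culture turbidity by optical density at 650 nm.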 To be noted: higher = more signal, called active from +8 up or from −8 down.
Test [8] can be described thus: E. coli acrAB mutant growth effects, primary screen, E. coli filamentation inducers, strain DRC39, OD650, 48 h (AID 1179).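 Further: screen aims at cell division blockers that make cells filament.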 Particulars: E. coli DRC39 delta-acrAB growth, higher = more signal, called active from +8 up or from −8 down.
The nature of test [9]: RPMI8226 myeloma cell viability, profiling panel, resazurin fluorescence, basal, 24 h, PK04 Diversity Set (AID 1180).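 Further: RPMI8826 multiple myeloma cell line at 5000 cells per well.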 To be noted: higher = more signal.
Test [10] addresses E3 ubiquitin-protein ligase XIAP (Homo sapiens) (UniProt P98170). In words: XIAP binders, primary screen, biophysical, small-molecule microarray, fluorescence 635 nm (AID 1181).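 Further: score merges 667 nm emission and signal to noise over triplicate slides.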 To be noted: small-molecule microarray binding, higher = more signal.
In test [11] the test system is XIP peptide (Xip251-270) binding. In words: small-molecule binders of XIP peptide, primary screen, biochemical, small-molecule microarray, fluorescence 635/667 nm, 0.1 µg/mL protein (AID 1182). Particulars: fluorescent protein binding, 635 nm, higher = more signal, called active from +8 up or from −8 down.
The subject of a further test is XIP peptide (Xip251-270). In words: small-molecule binders of XIP peptide, primary screen, biochemical, small-molecule microarray, fluorescence 635/667 nm, 0.5 µg/mL protein (AID 1183). Particulars: small-molecule microarray binding, fluorescence 635 nm; higher = more signal.
Test [12] is described as follows: Plasmodium falciparum growth inhibition, primary screen, strain 3D7, DAPI fluorescence, 100 nL (AID 1184).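 Further: parasites grown inside human red blood cells in medium with human serum.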 Particulars: P. falciparum 3D7 growth, 3 d, higher = more signal.
For test [13], the target named is Homeobox protein Hox-A13 (Mus musculus) (UniProt Q62424). As to the kind of experiment: inhibitors of HoxA13-DNA binding, primary screen, biochemical, fluorescence polarization, labeled oligonucleotide (AID 1185). Particulars: 15 min, higher = more signal, called active from +8 up or from −8 down. A general note: Fluorescence polarisation rises when a labelled molecule tumbles more slowly, as on binding a larger partner.

Test [14] can be described thus: inhibitors of hydroxyurea-induced Chk1 phosphorylation, primary screen, imaging, HeLa, phospho-Chk1 antibody, percent positive cells (AID 1186). Particulars: hydroxyurea-induced phospho-Chk1 immunofluorescence imaging, higher = more signal.
Test [15] can be described thus: inhibitors of hydroxyurea-induced Chk1 phosphorylation, primary screen, imaging, HeLa, phospho-Chk1 nuclear intensity (AID 1187). To be noted: hydroxyurea-induced phospho-Chk1 immunofluorescence imaging, higher = more signal.

Active and inactive are the calls of the source. Unless noted, how the calls were made is not given here.

Chain of Dihydroorotate dehydrogenase (quinone), mitochondrial (Plasmodium falciparum (isolate 3D7)) (Q08210 whole entry, looked up): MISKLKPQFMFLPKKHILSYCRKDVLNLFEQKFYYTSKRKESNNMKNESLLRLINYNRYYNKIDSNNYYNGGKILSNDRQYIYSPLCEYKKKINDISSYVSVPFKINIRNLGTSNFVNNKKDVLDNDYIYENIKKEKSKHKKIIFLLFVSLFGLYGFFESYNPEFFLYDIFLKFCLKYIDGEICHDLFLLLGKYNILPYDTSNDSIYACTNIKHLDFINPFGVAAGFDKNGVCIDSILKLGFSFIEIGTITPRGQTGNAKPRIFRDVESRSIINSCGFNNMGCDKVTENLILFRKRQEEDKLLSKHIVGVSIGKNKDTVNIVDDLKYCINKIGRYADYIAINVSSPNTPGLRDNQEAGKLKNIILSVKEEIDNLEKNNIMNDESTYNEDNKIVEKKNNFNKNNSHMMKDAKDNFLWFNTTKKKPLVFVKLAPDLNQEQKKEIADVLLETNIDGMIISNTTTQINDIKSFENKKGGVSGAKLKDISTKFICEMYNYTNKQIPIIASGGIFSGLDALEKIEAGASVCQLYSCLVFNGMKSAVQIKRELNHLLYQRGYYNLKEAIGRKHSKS
Chain of E3 ubiquitin-protein ligase XIAP (Homo sapiens) (P98170 whole entry, looked up): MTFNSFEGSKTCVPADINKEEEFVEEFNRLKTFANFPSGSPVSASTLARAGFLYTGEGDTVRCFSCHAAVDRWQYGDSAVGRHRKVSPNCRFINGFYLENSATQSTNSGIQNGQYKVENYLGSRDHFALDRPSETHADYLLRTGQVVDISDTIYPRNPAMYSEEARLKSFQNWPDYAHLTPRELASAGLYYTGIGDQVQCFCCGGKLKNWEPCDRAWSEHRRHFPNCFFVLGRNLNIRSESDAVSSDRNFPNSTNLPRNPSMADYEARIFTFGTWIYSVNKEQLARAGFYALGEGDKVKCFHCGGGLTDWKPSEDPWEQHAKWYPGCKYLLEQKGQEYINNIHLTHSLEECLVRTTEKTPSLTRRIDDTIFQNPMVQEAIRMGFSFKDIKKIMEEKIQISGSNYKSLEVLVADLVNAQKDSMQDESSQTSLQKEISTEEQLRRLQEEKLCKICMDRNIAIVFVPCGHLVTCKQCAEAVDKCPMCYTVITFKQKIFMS
Chain of Homeobox protein Hox-A13 (Mus musculus) (Q62424 whole entry, looked up): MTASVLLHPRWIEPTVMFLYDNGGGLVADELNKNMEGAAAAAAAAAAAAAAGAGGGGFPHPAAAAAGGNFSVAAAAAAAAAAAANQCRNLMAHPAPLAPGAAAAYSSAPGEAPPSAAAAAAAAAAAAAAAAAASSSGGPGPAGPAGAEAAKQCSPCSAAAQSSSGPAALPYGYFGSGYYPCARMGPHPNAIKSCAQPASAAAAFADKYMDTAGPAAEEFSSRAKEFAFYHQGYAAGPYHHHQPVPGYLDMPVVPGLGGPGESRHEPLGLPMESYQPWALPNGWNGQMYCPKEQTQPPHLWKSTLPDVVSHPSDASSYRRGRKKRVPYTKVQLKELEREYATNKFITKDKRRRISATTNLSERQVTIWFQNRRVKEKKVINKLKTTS

For the compound `CN(C)C(=O)[C@@]1(Cc2ccccc2CN=[N+]=[N-])N=C(c2ccc(OCCCO)cc2)O[C@H]1c1ccccc1N=[N+]=[N-]`, the z-score in test [1] is -0.699; in test [2], 0.37 (inactive); in [3], -2.96 (inactive); in test [5] it was 0.522 (inactive); in test [6], 1.22 (inactive); in [7], 0.776 (inactive). Further, the z-score in test [8] is -0.893 (inactive); in test [9], -3.85; in test [12], -2.02; in test [13], -0.638 (inactive); in test [14], -0.0351 (inactive); in test [15] it was -0.336 (inactive). In addition, the composite z-score in test [4] is 1.3 (inactive); in [10] it was 0.202; in test [11] it was 0.458 (inactive); in the test on XIP peptide (Xip251-270), 0.822.

For `CCOC(=O)C[C@H]1[C@H](OC(=O)c2ccccc2-c2ccccc2)[C@@H](NC(=O)c2ccc3ccccc3c2)c2cc(OCCCO)ccc2N1C(=O)c1ccccc1`, the z-score was -0.655 in test [1]; 0.264 (inactive) in test [2]; 0.0324 (inactive) in test [3]; -0.341 (inactive) in test [5]; 0.874 (inactive) in [6]; 0.547 (inactive) in [7]. In addition, the z-score in test [8] was 0.203 (inactive); in test [9], 0.225; in test [12], -1.72; in test [13] it was -2.39 (inactive); in test [14], 0.185 (inactive); in test [15], 0.361 (inactive). For the same compound, the composite z-score was 0.198 (inactive) in [4], -0.0988 in [10], -0.323 (inactive) in [11] and 0.306 with XIP peptide (Xip251-270).

With `[N-]=[N+]=NCc1ccccc1[C@H]1OC(c2ccc(OCCCO)cc2)=N[C@@]1(Cc1ccccc1N=[N+]=[N-])C(=O)NCC(O)CO` (stereo not given in full), the z-score in test [1] is -0.144; in test [2] it was -1.39 (inactive); in test [3] it was -0.898 (inactive); in test [5], 0.758 (inactive); in test [6], 0.313 (inactive); in [7], -0.0245 (inactive). In addition, the z-score in test [8] is -0.188 (inactive); in test [9], -1.06; in [12], -2.31; in test [13] it was -4.17 (inactive); in [14], -0.266 (inactive); in [15], 0.0665 (inactive). Further, the composite z-score was -0.407 (inactive) in test [4], 0.133 in test [10], 0.665 (inactive) in test [11] and 0.603 in the test with XIP peptide (Xip251-270).

On to `CCCC=C(CCC)[C@@H](NP(=O)(c1ccccc1)c1ccccc1)c1ccc(-c2ccccc2)cc1`, for which the z-score was 0.127 in test [1]; 2.21 (inactive) in test [2]; -1.16 (inactive) in [3]; -0.511 (inactive) in test [5]; 1.42 (inactive) in [6]; -0.492 (inactive) in test [7]. For the same compound, the z-score was 0.477 (inactive) in [8]; -1.72 in [9]; 0.0851 in test [12]; -1.13 (inactive) in test [13]; 0.175 (inactive) in [14]; -0.0233 (inactive) in [15]. For the same compound, the composite z-score was 0.23 (inactive) in test [4], 0.144 in test [10], 0.356 (inactive) in test [11] and 0.42 in the test with XIP peptide (Xip251-270).

As for `CCCCC(CC)C(O)C1C=CC2C(=O)N(C)C(=O)C2N1Nc1ccccc1` (stereo not given), the z-score in [1] was -0.339; in [2], -0.027 (inactive); in [3], -0.916 (inactive); in test [5], 0.723 (inactive); in test [6], 0.468 (inactive); in test [7], -0.861 (inactive). Moreover, the z-score in test [8] is -0.389 (inactive); in [9] it was -0.97; in test [12] it was 0.537; in test [13] it was -4.08 (inactive); in test [14], 0.168 (inactive); in test [15] it was -0.174 (inactive). The composite z-score is -0.206 (inactive) in test [4], 0.0297 in [10], -0.12 (inactive) in test [11] and 0.298 with XIP peptide (Xip251-270).

With `C=CCNC(=O)[C@@H]1[C@H]2C(=O)O[C@H](c3ccccc3)[C@H](c3ccccc3)N2[C@H](c2ccccc2OCCO)[C@@]12C(=O)Nc1ccc(C#CCCO)cc12`, the z-score in [1] is 0.282; in test [2], 0.634 (inactive); in test [3], 0.373 (inactive); in test [5], 4.62 (inactive); in test [6], 1.96 (inactive); in [7], -1.09 (inactive). Also, the z-score in test [8] is -2.17 (inactive); in test [9] it was -0.315; in [12] it was -2.22; in test [13], -3.84 (inactive); in [14], -0.38 (inactive); in test [15], -0.262 (inactive). The composite z-score in [4] is 1.22 (inactive); in test [10] it was 0.0461; in test [11], 0.712 (inactive); with XIP peptide (Xip251-270) it was 0.596.

Take `CCOC(=O)C[C@H]1[C@H](OC(=O)Cc2ccc3c(c2)OCO3)[C@@H](NC(=O)c2ccc3ccccc3n2)c2cc(OCCCO)ccc2N1C(=O)c1ccccc1`: the z-score in [1] is 0.374; in test [2], -0.407 (inactive); in [3] it was -1.51 (inactive); in test [5], -0.325 (inactive); in test [6], 0.946 (inactive); in [7], -0.247 (inactive). Also, the z-score in test [8] was 0.208 (inactive); in test [9], -0.139; in test [12] it was -1.03; in [13], -2.41 (inactive); in test [14], -0.705 (inactive); in test [15], -0.277 (inactive). Further, the composite z-score in [4] was -0.32 (inactive); in test [10] it was 0.134; in test [11], 0.269 (inactive); with XIP peptide (Xip251-270) it was 0.256.

Take `CC(CO)N1C(=O)[C@@H]2[C@H]3C(=O)OCC=C[C@H]3OC23C=CCN(Cn2nnc4ccccc42)C(=O)[C@@H]13` (stereo not given in full): the z-score in test [1] was -0.628; in test [2], 0.0199 (inactive); in [3] it was -0.124 (inactive); in test [5] it was -0.0558 (inactive); in test [6], -1.27 (inactive); in test [7], -0.11 (inactive). Besides, the z-score was -0.331 (inactive) in test [8]; -0.35 in [9]; 0.212 in test [12]; -3.47 (inactive) in test [13]; 0.612 (inactive) in [14]; 0.424 (inactive) in test [15]. In addition, the composite z-score was 0.29 (inactive) in [4], -0.334 in test [10], -0.0787 (inactive) in test [11] and -1.27 with XIP peptide (Xip251-270).

Turning to `COC(=O)C1=CC(CCCO)=CC(c2cccs2)N(C)C=C1C(=O)OC` (stereo not given), the z-score in test [1] was -0.86; in test [2], 0.856 (inactive); in test [3], -0.482 (inactive); in test [5], 0.462 (inactive); in test [6], 1.13 (inactive); in test [7], -0.187 (inactive). In addition, the z-score in [8] was -0.532 (inactive); in test [9], 0.0222; in test [12], -0.389; in test [13] it was -7.53 (inactive); in [14], 0.176 (inactive); in test [15], 0.219 (inactive). For the same compound, the composite z-score in test [4] was 0.75 (inactive); in [10] it was 0.212; in test [11], 0.0334 (inactive); in the test on XIP peptide (Xip251-270), 0.819.

Take `Cc1ccc(NN2C(C(O)c3c(F)cccc3Cl)C=CC3C(=O)N(C4CCCCC4)C(=O)C32)cc1` (stereo not given): the z-score in [1] was 0.703; in test [2], -0.074 (inactive); in [3], 0.0812 (inactive); in test [5], 1.47 (inactive); in [6], -0.717 (inactive); in test [7], -0.452 (inactive). Moreover, the z-score in test [8] was 0.432 (inactive); in [9] it was 0.262; in [12] it was -0.216; in test [13] it was -3.84 (inactive); in test [14], -0.0771 (inactive); in test [15], -0.369 (inactive). The composite z-score in [4] is -1.12 (inactive); in test [10], 0.122; in test [11] it was -0.391 (inactive); with XIP peptide (Xip251-270), 0.696.

These data come from PubChem BioAssay.
